We go through 40 compounds from PubChem BioAssay (EPA / NIEHS).

Records with an inconclusive call do not appear. Calls of active or inactive are those of the source. How the source made its calls: active means hit-call score of the fitted dose curve at least 0.9, where 1 is the maximum; inconclusive means response in the unintended direction; inactive means score below 0.9.

Glucocorticoid receptor (Homo sapiens), sequence (P04150 whole entry, looked up): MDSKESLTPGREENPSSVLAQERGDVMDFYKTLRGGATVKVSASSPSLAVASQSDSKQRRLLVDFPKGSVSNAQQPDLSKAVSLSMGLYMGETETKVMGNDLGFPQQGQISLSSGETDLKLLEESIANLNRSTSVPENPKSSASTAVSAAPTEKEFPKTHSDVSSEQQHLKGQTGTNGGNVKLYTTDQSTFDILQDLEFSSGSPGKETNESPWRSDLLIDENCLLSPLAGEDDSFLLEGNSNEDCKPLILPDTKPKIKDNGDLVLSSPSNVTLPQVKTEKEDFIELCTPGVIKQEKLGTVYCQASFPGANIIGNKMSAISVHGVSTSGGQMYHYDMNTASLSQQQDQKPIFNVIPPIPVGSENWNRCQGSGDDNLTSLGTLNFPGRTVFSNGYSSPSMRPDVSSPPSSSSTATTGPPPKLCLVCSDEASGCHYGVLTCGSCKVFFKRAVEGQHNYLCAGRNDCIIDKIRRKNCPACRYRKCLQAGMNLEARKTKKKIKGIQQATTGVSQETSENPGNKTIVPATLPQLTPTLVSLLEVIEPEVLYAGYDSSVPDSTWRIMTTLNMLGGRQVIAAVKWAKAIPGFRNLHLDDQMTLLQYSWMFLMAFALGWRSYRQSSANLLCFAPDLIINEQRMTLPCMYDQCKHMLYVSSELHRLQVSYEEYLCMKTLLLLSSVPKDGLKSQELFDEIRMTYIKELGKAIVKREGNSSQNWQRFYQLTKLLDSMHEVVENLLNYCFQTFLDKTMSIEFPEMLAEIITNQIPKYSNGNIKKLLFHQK

This assay concerns the target Glucocorticoid receptor (Homo sapiens) (UniProt P04150). Briefly: ATG_GR_TRANS: Attagene TRANS-FACTORIAL HepG2 Assay for human Glucocorticoid Receptor (GR) (AID 2282978).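 Further: activators score as hits since higher reporter transcript over DMSO is fitted.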 The note with it: HepG2 Attagene TRANS GR reporter, mRNA transcription. As to the method:
ATG_TRANS is a cell-based, multiplexed-readout assay that uses HepG2, a human liver cell line, with measurements taken at 24 hours after chemical dosing in a 24-well plate.ATG_GR_TRANS is one of 30 assay component(s) measured or calculated from the ATG_TRANS assay. It is designed to make measurements of mRNA induction, a form of inducible reporter, as detected with fluorescence intensity signals by Reverse transcription polymerase chain reaction (RT-PCR) and Capillary electrophoresis technology.Data from the assay component ATG_GR_TRANS was analyzed into 1 assay endpoint. This assay endpoint, ATG_GR_TRANS, was analyzed in the positive analysis fitting direction relative to DMSO as the negative control and baseline of activity. Using a type of inducible reporter, measures of mRNA for gain-of-signal activity can be used to understand the reporter gene at the transcription factor-level as they relate to the gene NR3C1. Furthermore, this assay endpoint can be referred to as a primary readout, because this assay has produced multiple assay endpoints where this one serves a reporter gene function. To generalize the intended target to other relatable targets, this assay endpoint is annotated to the nuclear receptor intended target family, where the subfamily is steroidal.
Human liver HepG2 cells are transiently transfected with multiple reporter transcription units (MRTUs) in 6-well plates using FuGene 6 reagent (Roche; 3 ml FuGene/1 mg DNA). The MRTU constructs are regulated by a cis-regulating element (promoter). […] A major difference between the CIS and TRANS system is that in CIS activities of endogenous TFs are measured, whereas the TRANS assay evaluates changes in activities of exogenous, chimeric NR-Gal4 proteins. […] At the end of 24 hour incubation, total RNA was isolated using TriZol reagent (Invitrogen). The isolated RNA is then reverse-transcribed using oligo(dT) primer and Mo-MLV reverse transcriptase (Invitrogen) with DNAse I (Ambion) treatment for 30 min. The one-tenth of the produced cDNA was amplified by PCR using Taq DNA polymerase (Invitrogen) and two reporter sequence-specific primers. The PCR products were fluorescently labeled by primer extension with 6-arboxyfluorescein (6-FAM) 5'-labeled reporter sequence-specific primer (2 min at 95 C, 20 s at 68 C and 10 min at 72 C) and these products were digested with 5U of HpaI (New England Biolabs) for 2h at 37 C. The fragments were purified using Qiaquick PCR columns (Qiagen), analyzed on an ABI 3130xL genetic analyzer (Applied Biosystems) with peak positions identified by using a set of X-rhodamine (ROX)-labeled MapMarker1000 molecular weight standards (BioVentures). The raw capillary electrophoresis data was processed using Attagraph software (Attagene).
Consider `O=C(O)Cc1cc(I)c(Oc2cc(I)c(O)c(I)c2)c(I)c1`, for which the compound was classed as inactive.

For `c1ccc2c(c1)ccc1ccccc12`, the outcome was inactive.

Take `CCCCCCCCCCCCc1ccccc1S(=O)(=O)O`: the result was inactive.

For orientation: AC50 means the concentration giving half of the maximal activity seen. For `CC(=O)NC1(c2cccc(F)c2)CCN(CC[C@@]2(c3ccc(Cl)c(Cl)c3)CN(c3ccccc3)C(=O)CO2)CC1`, the AC50 is 62 µM (active).

Turning to `CCCCC(CC)COC(=O)CCCCC(=O)OCC(CC)CCCC` (stereo not given), the compound was classed as inactive.

Regarding `CC[C@H](c1ccc(O)cc1)[C@@H](CC)c1ccc(O)cc1`, the result was inactive.

With `Oc1cccc(O)c1`, the compound was called inactive.

For `CCCCC[C@H](O)CC(=O)CCc1ccc(O)c(OC)c1`, the compound was called inactive.

With `C#C[C@]1(O)CC[C@H]2[C@@H]3CCC4=CC(=O)CC[C@@H]4[C@H]3CC[C@@]21C`, the call was inactive.

Regarding `OCCC(F)(F)C(F)(F)C(F)(F)C(F)(F)C(F)(F)C(F)(F)F`, the call was inactive.

Consider `Cc1cc(C)c(O)c(C)c1`, for which the call was inactive.

For the compound `N#C[C@@H]1CC(F)(F)CN1C(=O)CNC1CC2CCC(C1)N2c1ncccn1` (stereo not given in full), the compound was classed as inactive.

As to `O=C(O)c1ccccc1C(c1ccc(O)cc1)c1ccc(O)cc1`, the call was inactive.

For `CC#C[C@]1(O)CC[C@H]2[C@@H]3CCC4=CC(=O)CCC4=C3[C@@H](c3ccc(N(C)C)cc3)C[C@@]21C`, the compound was called inactive.

As to `Oc1cc2ccccc2c2ccccc12`, the compound was classed as inactive.

Consider `COc1ccc([N+](=O)[O-])cc1N`, for which the call was inactive.

As for `CCN(CC)CCNc1ccc(CNC=O)c2sc3ccc(OC)cc3c(=O)c12`, the AC50 was 1.85 µM (active).

Turning to `Cc1cc(CCN2CCN(c3nsc4ccccc34)CC2)cc2c1NC(=O)CC2(C)C`, the outcome was inactive.

Turning to `O=C1OC2(c3ccccc31)c1cc(Br)c(O)c(Br)c1Oc1c2cc(Br)c(O)c1Br`, the compound was classed as inactive.

Turning to `CC(C)(C)c1cccc(C(C)(C)C)c1O`, the result was inactive.

For `CCc1ccc(CCOc2ccc(CC3SC(=O)NC3=O)cc2)nc1` (stereo not given), the compound was called inactive.

For `CCc1nn(C2CCCCC2)c2cc(C3(C#N)CCC(C(=O)O)CC3)ccc12` (stereo not given), the outcome was inactive.

Turning to `NC(=O)N(O)[C@@H]1C=C[C@H](Oc2cccc(Oc3ccc(F)cc3)c2)C1`, the result was inactive.

As for `COC(=O)CCCCC(=O)OC`, the outcome was inactive.

For the compound `NCC(F)(F)C(F)(F)C(F)(F)C(F)(F)C(F)(F)C(F)(F)C(F)(F)F`, the compound was classed as inactive.

On to `CCCCCCCC(=O)O`, for which the compound was called inactive.

With `CC(=O)CC(C)(C)O`, the compound was classed as inactive.

As for `CCCCCCC(=O)O`, the compound was called inactive.

As for `CC1=C(/C=C/C(C)=C/C=C/C(C)=C/C(=O)O)C(C)(C)CCC1`, the call was inactive.

`CC(C)(C)c1cc(C(C)(C)C)c(O)c(C(C)(C)C)c1`: the outcome was inactive.

Turning to `CCCOc1sc(C(=O)N2CCC(c3cc(CN)ccc3F)CC2)c(C)c1Br`, the compound was classed as inactive.

Regarding `ClC1=C(Cl)C(Cl)(Cl)C(Cl)=C1Cl`, the call was inactive.

With `CC(O)CO` (stereo not given), the outcome was inactive.

In the case of `Cc1ccc(S(=O)(=O)O)c(C)c1`, the call was inactive.

For the compound `Cc1oc(-c2ccccc2)nc1CCOc1ccc(C[C@H](Nc2ccccc2C(=O)c2ccccc2)C(=O)O)cc1`, the compound was classed as inactive.

Turning to `O=c1c(-c2ccc(O)cc2)coc2cc(O)ccc12`, the compound was called inactive.

In the case of `CCC(=C(c1ccc(O)cc1)c1ccc(OCCN(C)C)cc1)c1ccccc1`, the outcome was inactive.

Take `C=C(C)C(=O)OCCC(F)(F)C(F)(F)C(F)(F)C(F)(F)C(F)(F)C(F)(F)F`: the call was inactive.

On to `OC1CCC(C2CCCCC2)CC1` (stereo not given), for which the outcome was inactive.

Take `COCC(C)O` (stereo not given): the result was inactive.
